Laboratory results reported in PubChem BioAssay (NCI).
Compounds without any hit were thinned out: in the full panel of roughly 83,000, 20% have a hit.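 Activity criterion: percent growth below 10, measured after cells in 96-well plates were exposed to a single compound concentration for 48 hours.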 Unmarked numbers belong to inactive results. Active and inactive are the calls of the source.

Tested on: HL-60(TB) leukemia
Assay: NCI-60 one-dose screen, 48 h (100 = growth as untreated, 0 = no growth, -100 = all killed)
Conditions: 10 µM unless noted

SMILES	growth
C=C(c1ccc(N(C)C)cc1)c1ccc(N(C)C)cc1	-6.12% (active)
C=C1C(=O)O[C@H]2[C@H]1CC/C(COC(=O)NCc1ccc(Cn3c(=O)sn(-c4ccc(C#N)cc4)c3=O)cc1)=C\CC[C@@]1(C)O[C@@H]21	-13.1% (active)
CN1CCc2c(sc3nc4n(-c5ccc(Cl)cc5)c(=O)[nH]n4c(=O)c23)C1	89.3%
COc1cc2c(c3c1c(=O)c1cccc(F)c1n3C)C=CC(C)(C)O2	100%
CCCCN(CCCC)c1cc(C(=O)CCCCCN)c2ccccc2n1	-67.9% (active)
Cc1ccc2c(c1)C(=O)/C(=C/c1cccc(OCC(=O)c3ccc(Cl)cc3)c1)CS2	43.1%
CCCCCCCCCCCCCCCc1ccc(N)c(OC2OC(CO)C(O)C(O)C2O)c1 (stereo not drawn)	23%
O=C1CC(c2ccc(O)c(O)c2)Oc2cc(O)c([C@@H]3O[C@H](CO)[C@@H](O)[C@H](O)[C@H]3O)c(O)c21 (stereo partly drawn)	99.6%
O=C1COCCN1c1ccc(NCc2cn(Cc3ccc(F)cc3)c3ccccc23)cc1	86.9%
Cc1nc2ccccc2c(/C=C/c2ccc(C(F)(F)F)cc2)c1C(=O)/C=C/c1ccccc1	-19% (active)
C[N+](C)(CCOC(c1ccccc1)c1ccccc1)CC(=O)OCc1ccccc1	100%
CC(=O)OCCCCCCn1c2ccccc2c2c3c(c4c5ccccc5n(C)c4c21)C(=O)N(O)C3=O	41.2%
Cc1cc(C)c2c(N)c3cccc(C)c3nc2n1	-19.1% (active)
